S1P4 ag: human S1P4 receptor agonism | O95977 | S1P4-expressing cell line, agonist reporter assay | activation, % at 4.98 µM | 0.35% of 220,000 active | AID 1509; in the data active = activation above about 11%;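 also: 0% = DMSO vehicle and 100% = reference agonist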
S1P3 antag: antagonists of human S1P3 receptor; Q99500; CHO S1P3 NFAT-BLA reporter, FRET fluorescence, antagonist mode; inhibition, % at 4.98 µM; 0.27% of 170,000 active; AID 485;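 active = inhibition above the plate cutoff, the mean inhibition of test wells on that plate plus 3 SD, cut at about 28% in these data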;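 also: cells challenged with S1P at its EC80 of 0.8 µM; blue over green emission ratio from cleaved BLA substrate after 4 h stimulation; 0% = S1P-stimulated wells and 100% = unstimulated DMSO-only wells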
Target sequence (Q99500 whole entry, looked up): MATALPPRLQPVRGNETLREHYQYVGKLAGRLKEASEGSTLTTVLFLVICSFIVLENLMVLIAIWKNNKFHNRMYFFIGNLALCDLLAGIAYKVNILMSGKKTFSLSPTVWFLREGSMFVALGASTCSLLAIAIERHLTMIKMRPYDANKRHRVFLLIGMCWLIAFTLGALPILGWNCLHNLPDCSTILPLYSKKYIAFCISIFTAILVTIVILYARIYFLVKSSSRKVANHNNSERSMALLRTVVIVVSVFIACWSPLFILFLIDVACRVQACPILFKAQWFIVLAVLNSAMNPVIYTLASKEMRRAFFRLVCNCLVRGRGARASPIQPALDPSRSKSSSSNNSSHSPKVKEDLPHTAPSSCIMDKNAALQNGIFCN
RAM inhibit: blocks the yeast RAM network; S. cerevisiae dse1pr::URA3 reporter, 5-FOA growth OD615, 2 d; analog-sensitive cbk1-as2 kinase mutant strain; inhibition, % at 50 µM; 1.8% of 190,000 active;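 active = inhibition above a set limit, 3 SD over mean compound inhibition, cut at about 8.4% in these data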;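 also: 0% = DMSO-only wells with no growth and 100% = 10 µM 1-NA-PP1 full growth; inhibition rescues growth on 5-FOA so higher OD means more RAM inhibition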
ROMK mod: human ROMK K+ channel modulation, primary screen. P48048. Tet-inducible ROMK, thallium flux fluorescence; actives lie on both sides. B-score at 10 µM. 2% of 130,000 active. AID 1918;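 active = signal ratio slope over the read window, or its plate-corrected B-score, at least 3 SD from the plate mean, either direction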;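 also: B-score of the F/F0 ratio slope over 7 to 12 s after thallium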
S1P4 antagonist: human S1P4 receptor antagonism; S1P4-expressing cells, antagonist mode, reporter read-out; inhibition, % at 4.98 µM; 0.26% of 220,000 active; in the data active = inhibition above about 29%;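 also: 0% = wells stimulated with agonist and 100% = vehicle wells without agonist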
KCC2 mod: KCC2 (human) Cl- transport modulation; AID 1456; B-score of Tl+ flux slope (higher = more flux/activation; lower = inhibition) at 10 µM; Q9H2X9; 2.2% of 190,000 active; KCC2 cells, thallium flux FluoZin-2 fluorescence;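 active = thallium flux slope and its plate-corrected score both differing from the plate sample mean at a set confidence after two filtering rounds, in either direction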;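 also: slope of fluorescence scaled to starting intensity during 10 to 20 s after thallium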
* marks the source's active call; other numbers are inactive results; i = inactive; / = no result shown. A selection: hits, their analogues and other compounds. The true share with any hit is near 5.1%.

SMILES | S1P4 ag | S1P3 antag | RAM inhibit | ROMK mod | S1P4 antagonist | KCC2 mod
COc1ccc(C(=O)OCC(=O)N2CCCC2=O)c(OC)c1 | -2 | 2 | 2 | 0.56 | 13 | -0.12
C=CCN1C(=O)CS/C1=N\N=C\c1cccc([N+](=O)[O-])c1 | 1 | -13 | 3 | -0.049 | -13 | 0.62
CCOc1ccccc1NC(=S)NNS(=O)(=O)c1c(C)cc(C)cc1C | -2 | 4 | 4 | -0.94 | 11 | -0.36
CCOc1ccc(-n2cc(C(=O)Nc3cccc(Cl)c3)c3cc(OC)c(OC)cc3c2=O)cc1 | 1 | / | 8.9* | -0.35 | -2 | 0.022
CNC(=O)c1sc(N2N=C3/C(=C/c4ccccc4)CCCC3C2c2ccccc2)nc1C (centres undefined) | 0 | / | 9.9* | / | 3 | /
CC(/C=N/n1c(-c2ccc(Cl)cc2)n[nH]c1=S)=C\c1ccco1 | 0 | 9 | 3 | / | -2 | 13*
O=C(CC1Nc2ccccc2NC1=O)NCc1cccnc1 (centres undefined) | 1 | 102* | 0 | 0.12 | -14 | /
O=C(c1cccc(S(=O)(=O)Nc2ccccc2F)c1)N1CCN(c2ccccc2F)CC1 | 2 | -4 | 1 | 0.81 | -33 | -0.73
[2H]c1c([2H])c([2H])c(C(=O)c2sc(N3CCCCCC3)nc2-c2ccccc2)c([2H])c1[2H] | -1 | / | 8.8* | / | -28 | 0.34
O=C(O)c1cn(C2CC2)c2cc(N3CCN(S(=O)(=O)c4ccc5c(c4)OCCO5)CC3)c(F)cc2c1=O | 2 | -13 | 2 | 0.37 | -2 | -1.8
CCOC(=O)c1cc(-c2ccccc2)sc1NC(=O)CSc1nncs1 | 0 | 2 | 7 | / | -9 | -1
O=C(CSc1nnc(-c2cccnc2)s1)Nc1cccc(C(=O)O)c1 | -2 | 2 | 10* | 0.18 | -2 | -0.53
CCOC(=O)C1=C(C)Nc2ccccc2N=C1NC(=O)c1ccc(Cl)c(S(=O)(=O)N2CCCC2)c1 | 1 | 3 | 8.7* | 0.11 | -20 | -1.2
CCCCCn1c(=NC(C)=O)c(C#N)cc2c(=O)n3ccccc3nc21 | 1 | -5 | 5 | / | -11 | -1
COc1ccc(Cl)cc1NC(=S)NCc1ccco1 | -1 | / | -1 | / | -5 | -1.3
CC(/C=N/n1c(-c2ccco2)n[nH]c1=S)=C\c1ccccc1 | 2 | -2 | 3 | / | -7 | 13*
O=C(NC(=S)N1CCc2ccccc21)c1ccccc1 | 1 | -5 | -1 | / | -7 | 51*
COc1ccc([N+](=O)[O-])cc1NC(=O)CSc1ccc2ccccc2c1 | -1 | -4 | 8.4* | -0.55 | -8 | 0.71
CC(C)(c1ccccc1)c1ccc(OCCn2cnc3ccccc3c2=O)cc1 | 2 | / | 8.7* | 1.1 | 2 | -5.3
Cn1c(=O)c2[nH]c(N=Nc3ccc(N)cc3N)nc2n(C)c1=O | 1 | -7 | / | / | 0 | 1.6
O=C(C/C=N/OCc1ccc(Cl)cc1)c1cnc(-c2ccccc2)s1 | -5 | / | 11* | / | -5 | 1
CCCCOc1ccc(-c2nnn(CC(=O)Nc3ncc(CC(=O)OCC)s3)n2)cc1 | 1 | -20 | 9.3* | / | -4 | -1.2
CN(C)C=NC(=O)c1ccc(N2CCN(c3ncc(C(F)(F)F)cc3Cl)CC2)cc1 | -1 | / | 9.0* | 0.3 | 5 | 0.96
CN(C)S(=O)(=O)c1cccc(NC(=O)COC(=O)c2cn(-c3ccccc3)nc2-c2ccccc2)c1 | -2 | 4 | 9.1* | 0.33 | -9 | -0.42
c1ccc(-n2nnnc2Cc2nnnn2-c2ccccc2)cc1 | -1 | -15 | 0 | 0.56 | -20 | -0.46
SMILES | S1P4 ag | S1P3 antag | RAM inhibit | ROMK mod | S1P4 antagonist | KCC2 mod
O=C(COc1ccccc1)Nc1ccc(OC(F)(F)C(F)F)c(NC(=O)COc2ccccc2)c1 | -3 | / | 9.8* | -0.18 | 7 | 0.78
C#CCOCCOCCOCCNc1nc(N2CCN(C(=O)[C@H](CCCCN)n3cc(C(N)COC(=O)C(F)(F)F)nn3)CC2)nc(N2CCN(C(=O)[C@H](CCCCN)n3cc(C(N)CC(C)C)nn3)CC2)n1 (some centres undefined) | / | / | / | / | / | 0.76
Cc1nc2sccc2c(=O)n1-c1cccc(Cl)c1 | 0 | / | 3 | / | -20 | /
Cc1ccc(NCC(=O)N/N=C/c2cccc(Oc3ccccc3)c2)cc1 | -1 | 13 | 10* | 0.25 | -9 | -0.19
CC(=O)C(N=Nc1ccccc1)(Sc1nnc(-c2ccccc2)n1-c1ccccc1)C(=O)Nc1ccccc1 (centres undefined) | -2 | / | 2 | / | -16 | 0.25
CC(=O)c1cccc(NC(=O)C23CC4CC(C2)CC(n2cncn2)(C4)C3)c1 | -1 | -1 | 1 | -0.059 | 7 | 0.027
Cc1cc(=O)[nH]c(Sc2c(-c3ccccc3)c3ccccc3[nH]c2=O)n1 | 1 | / | 8.7* | -0.72 | -6 | -0.67
Cc1ccc2nc(N3C(=O)C(O)=C(C(=O)c4ccco4)C3c3cccs3)sc2c1 (centres undefined) | 2 | / | 5 | -2.6* | -12 | /
CC1CN(c2oc(Cc3cccc4ccccc34)nc2C#N)CC(C)O1 (centres undefined) | 1 | 10 | 9.9* | -0.46 | -14 | /
Cc1ccc(OCCCCNC2CCCCC2)c(C)c1 | 0 | -3 | 1 | -0.71 | 6 | 0.27
S=C(NCc1ccccc1)N1CCN(c2cccc(Cl)c2)CC1 | 2 | -19 | 8.5* | -0.038 | -8 | 0.83
O=C(NCCOc1ccccc1F)c1cc(F)c(F)cc1Cl | 2 | 4 | -1 | 0.078 | -13 | -0.89
CCOC(=O)C1(CC/C(C)=N\NC(N)=O)CC(C)(C)OC1=O (centres undefined) | 0 | 4 | 3 | 0.54 | 3 | -0.013
CSCCC(NC(=O)c1ccc(Cl)cc1Cl)C(=O)OCC(N)=O (centres undefined) | 1 | -16 | / | / | 9 | -0.13
CCOc1cc(N2CCOCC2)c(OCC)cc1NC(=O)c1ccc(OC(C)C)cc1 | 0 | -4 | 8.8* | 0.79 | 0 | 0.53
CCN(CC)S(=O)(=O)c1ccc(C(=O)OCCN2C(=O)c3cccc4c(N5CCOCC5)ccc(c34)C2=O)cc1 | 1 | 7 | 10* | / | -1 | i
Cc1ccc(S(=O)(=O)N(C)c2cc(S(=O)(=O)Nc3ccncc3)c(C)cc2C)cc1 | 1 | -1 | 2 | / | -11 | 1.5
Cc1cc(OCC(=O)N2CCOCC2)ccc1[N+](=O)[O-] | -2 | -2 | / | / | 1 | -0.27
CCOC(=O)Nc1cccc(OCC(=O)Nc2ccccc2OCC)c1 | 3 | / | 9.6* | -0.75 | -14 | 0.048
Cc1cccc(N(C(=O)c2ccc(CN3CCOCC3)o2)C(C(=O)NC(C)(C)C)c2ccc(F)cc2)c1 (centres undefined) | 1 | / | 3 | -0.097 | -7 | 0.69
Fc1ccc(CSc2nsc(SCc3ccc(F)cc3)n2)cc1 | 0 | / | 2 | -0.013 | -7 | 1.1
O=c1n(Cc2ccccc2Cl)nc2n1-c1ccccc1SC2 | 0 | 0 | / | / | -1 | -3.4
O=c1c2cc(NC(=S)N3CCCCC3)ccc2nc2n1CCCCC2 | 1 | 4 | 2 | 0.55 | 2 | 0.048

Assay outcomes as filed in PubChem.
